# Bioassay records deposited in PubChem BioAssay by National Center for Advancing Translational Sciences (NCATS).
# Most compounds without a hit are left out; they make up all but 9.3% or so of the library.
# SMN2 splice up: enhancers of SMN2 splice variant expression | HEK293 SMN2-luciferase splicing reporter, luminescence, 30-36 h | Potency, µM (titrated, usually from 46.1 µM), inactives show top-dose activity change, positive = activation, most hits filed as activators | 210,000 compounds, 2.8% hits; note: % of control where 0% means no effect; nearly all actives have a fitted effect of over 55% in size
#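 qHTS luciferase splicing reporter: luminescence rises when SMN2 exon 7 is included in transfected HEK293 cells. Compound exposure lasted 30-36 h at 37C, with 4.5 mM final sodium butyrate as control, followed by a ONE-Glo read.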
# ELG1 DNA repair: inhibitors of ELG1-dependent DNA repair in HEK293T cells; Potency, µM (top dose mostly 46.1 µM), for inactives: top-dose activity change, negative = inhibition, hits mostly inhibitors; 330,000 compounds, 2.3% hits; HEK293T ELG1-luciferase reporter, luminescence, 16 h; DNA damage induced by 5-fluorouridine; note: % is set by controls: 0 for no effect and ±100 for the full control effect; nearly all actives have a fitted effect of over 55% in size
#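 DMSO vehicle served as the neutral condition. Each well held 2,000 cells given 5-fluorouridine plus compound; after 16 hr at 37 °C/5% CO2, ONE-Glo was added and luciferase measured 30 min later.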
# FLuc modulator: firefly luciferase modulation, counter-screen for miR-21 project | AID 588342 | purified FLuc, Km substrates, luminescence inhibition | 360,000 compounds, 6.9% hits | P08659 | Potency, µM (top dose mostly 57.5 µM), without a hit: at the top dose activity change, negative = inhibition, usual class: inhibitors;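 note: plate controls were vehicle for no effect and reference inhibitor for full effect; nearly all actives have a fitted effect of over 55% in size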
# Target sequence (P08659 whole entry, looked up): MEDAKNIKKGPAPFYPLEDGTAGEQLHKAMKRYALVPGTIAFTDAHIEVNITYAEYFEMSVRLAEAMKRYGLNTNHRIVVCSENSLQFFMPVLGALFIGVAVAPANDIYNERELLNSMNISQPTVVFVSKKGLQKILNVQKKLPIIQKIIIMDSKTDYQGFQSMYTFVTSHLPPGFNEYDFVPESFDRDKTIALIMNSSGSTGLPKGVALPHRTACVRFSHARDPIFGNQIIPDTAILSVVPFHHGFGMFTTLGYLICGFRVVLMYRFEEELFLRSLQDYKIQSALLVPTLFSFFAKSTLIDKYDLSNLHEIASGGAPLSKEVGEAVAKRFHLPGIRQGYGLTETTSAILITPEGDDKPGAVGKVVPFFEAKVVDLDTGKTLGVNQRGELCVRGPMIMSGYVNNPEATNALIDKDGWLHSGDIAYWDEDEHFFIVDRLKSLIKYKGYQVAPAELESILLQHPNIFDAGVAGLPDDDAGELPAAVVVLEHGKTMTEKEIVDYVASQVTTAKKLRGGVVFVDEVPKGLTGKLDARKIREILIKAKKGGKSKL
#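 Biochemical qHTS of compounds, final roughly 60 µM downward over six points, against 10 nM purified firefly luciferase using Km concentrations of substrates (10 uM D-luciferin, 10 uM ATP) in Tris acetate pH 7.5 buffer; luminescence output.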
# NPC1 promoter act: NPC1 promoter activation. Huh7 NPC1 promoter luciferase reporter, 24 h. AID 485313. 320,000 compounds, 2.4% hits. Potency, µM (highest dose often 9.22 µM), without a hit: at the top dose activation, usual class: activators; note: % of control where 0% means no effect; nearly all actives have a fitted effect of over 60% in size
#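 Huh7 cells stably carrying NPC1 promoter–luciferase, plated in Opti-MEM with 10% FBS for 2 h, were exposed to compound in DMSO for 24 h at 37 °C; luciferase reagent was added for 10 min and luminescence read.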
# ELG1 genotox: induces genotoxicity in HEK293T cells with luciferase-tagged ELG1. HEK293T ELG1-luciferase reporter, luminescence, 16 h. Potency, µM (titrated, usually from 46 µM), for inactives: at the top dose activity change, positive = activation, actives largely listed as activators. 330,000 compounds, 1.3% hits. AID 504466; note: % of control where 0% means no effect; nearly all actives have a fitted effect of over 60% in size
#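 Genotoxicity was scored as increased ELG1-luciferase reporter signal, measured by ONE-Glo luminescence (30 min, room temperature). Compound or vehicle exposure of the HEK293T reporter cells lasted 16 hr at 37°C.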
# Rab9 prom act: activators of Rab9 promoter; Potency, µM (highest dose often 9.22 µM), without a hit: top-dose activation, negative = inhibition, usual class: activators; 320,000 compounds, 2.8% hits; Huh7 Rab9 promoter-luciferase reporter, luminescence, 24 h; note: % of control where 0% means no effect; nearly all actives have a fitted effect of over 60% in size
#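 Luminescence from Amplite-detected luciferase (10 minutes, ambient) reports Rab9 promoter activation. Before that, stable Rab9-luciferase Huh7 cells (1500/well, reduced-serum OP-MEM I plus 10% FBS) were exposed to compound for 24 hours at 37C.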
# An asterisk follows results filed as active; ? = inconclusive; / = no result shown. Calls come from the whole dose curve; as a rule, active = well fitted curve in the direction sought with a large enough effect; inconclusive = small, poorly fitted or top-dose-only effect, or another doubt; inactive = no such curve, though single readings can be large; an effect the other way counts as inactive or inconclusive. Potency is the fitted concentration of half-maximal effect.
SMILES,SMN2 splice up,ELG1 DNA repair,FLuc modulator,NPC1 promoter act,ELG1 genotox,Rab9 prom act
Cc1ccccc1OCc1n(CC(=O)OC2CC(C)CCC2C(C)C)c2ccccc2[n+]1C (configuration not stated),-15.1%,11.6µM*,0.8%,-2.3%,-19.0%,-2.0%
COc1ccc(CN2CCCC(C(=O)Nc3cccc(-n4cccn4)c3)C2)c(F)c1 (configuration not stated),/,16.4µM*,1.2%,0.2%,-14.3%,-1.7%
CCOc1ccccc1CN1CCN(CCCn2cccn2)CC1CCO (configuration not stated),0.0%,3.5%,-1.7%,-1.9%,-3.6%,1.7%
O=C(NCCC1=CCCCC1)c1cnsn1,26.0%,?,?,26.8%,16.4µM*,?
CC1CCN(C(=O)CSc2c3c(nc4ccc(Cl)cc24)CCCC3)CC1,-21.5%,/,-12.3%,/,/,/
Cc1ccc(-n2nnnc2-c2cnc3ccc(Cl)cc3c2-c2ccccc2)cc1,-6.1%,-4.1%,5.9%,-8.6%,-3.1%,1.1%
CCc1ccc(NC(=O)C(=O)NCC2CCCO2)cc1 (configuration not stated),11.2µM*,?,?,3.55µM*,17.1%,1.41µM*
N#C/C(=N\O)c1nc2ccccc2s1,/,-8.3%,?,-4.2%,-2.5%,3.9%
O=C(CNC(=O)c1ccc2c(c1)OCCO2)N/N=C/c1ccc([N+](=O)[O-])cc1,/,0.3%,-0.2%,-5.0%,?,1.7%
O=C(Nc1nc(-c2ccccc2)cs1)C1CCCN(S(=O)(=O)c2cccc([N+](=O)[O-])c2)C1 (configuration not stated),-41.3%,16.4µM*,-4.3%,0.3%,-0.8%,2.5%
N#CC1(c2ccc(NC(=O)c3ccccc3)cc2)CCCC1,14.1µM*,?,1.35µM*,0.282µM*,?,0.398µM*
CNC(=S)N/N=C(\C)c1ccc2c(c1)OCO2,7.1%,?,-0.5%,1.4%,6.1%,-0.4%
O=S(=O)(c1ccccc1F)N1CCN(c2nc3ccccc3s2)CC1,/,?,-6.0%,25.2%,6.1%,?
Clc1ccc(-n2nnc(-c3cccnc3)n2)cc1Cl,/,?,?,3.98µM*,?,3.16µM*
O=C(NCCCCNC(=O)c1ccccc1Cl)c1ccccc1Cl,/,0.2%,6.5%,-3.4%,0.5%,4.9%
COc1ccc(OC)c(/C=N/NC(=O)c2[nH]ncc2Br)c1,/,24.6%,-9.8%,3.1%,1.3%,6.8%
COc1ccccc1OCc1nnc(SCC(=O)Nc2ccc(N3CCOCC3)cc2)n1C,/,14.3%,12µM*,4.4%,0.7%,15.9%
O=C(Nc1nc(-c2ccccc2)cs1)C1CCCN(S(=O)(=O)c2ccccc2)C1 (configuration not stated),-59.7%,2.31µM*,-2.3%,0.6%,-23.6%,9.5%
O=C(Nc1ccc(NS(=O)(=O)c2ccccc2)cc1)c1ccccc1,/,9.1%,-1.7%,-0.1%,5.6%,0.0%
NC(=O)c1cccc(NC(=O)Nc2ccc(Cl)cc2)c1,/,0.0%,?,?,?,?
O=C(CN1CCCCC1)Nc1nc(-c2ccc(Cl)cc2)cs1,/,-3.3%,16.9µM*,1.3%,6.8%,1.2%
CCC(=O)c1ccc(OCC(=O)OCC(=O)Nc2c(C)n(C)n(-c3ccccc3)c2=O)cc1,/,20.8%,2.7%,-3.7%,1.8%,3.2%
Oc1cccc(/C=N/Nc2cccc3cccnc23)c1,/,?,0.675µM*,?,?,?
CC1CCCCN1C(=O)c1cc2nc(-c3ccccc3)cc(-c3ccccc3)n2n1 (configuration not stated),10.6%,16.4µM*,-13.1%,-4.5%,-11.7%,0.8%
CNC(=S)NNC(=O)c1sc(-c2cc(C)on2)nc1C,/,16.7%,16.9µM*,-4.2%,0.8%,-1.2%
SMILES,SMN2 splice up,ELG1 DNA repair,FLuc modulator,NPC1 promoter act,ELG1 genotox,Rab9 prom act
COc1ccc(NC(=O)COc2ccccc2Cc2ccccc2)cc1S(N)(=O)=O,/,6.51µM*,-1.0%,-9.8%,-19.8%,-5.4%
N#Cc1cc(-c2ccc(Cl)cc2)cn(Cc2c(Cl)cccc2Cl)c1=O,-4.3%,-0.7%,2.1%,1.7%,-4.5%,-6.2%
CC(=O)c1ccc(-c2csc(N3CCC(C(N)=O)CC3)n2)cc1,/,?,?,20.1%,7.9%,22.2%
O=C(NC1CCCCCC1)c1cc2ccccc2oc1=O,/,?,2.69µM*,3.16µM*,12.9%,2.3%
COc1ccc(C(C)=O)cc1COC(=O)c1ccc(S(=O)(=O)N2CCOCC2)cc1,7.1%,-2.6%,-1.7%,2.8%,0.9%,1.3%
O=C(Nc1ncccc1O)c1ccc2ccccc2c1,/,?,1.4%,-2.7%,-7.2%,-6.9%
Clc1ccc(N/N=C/c2ccncc2)cc1Cl,12.6µM*,?,?,?,?,?
N/C(=N\O)c1ccc(N2CCN(c3ncccc3C(F)(F)F)CC2)nc1,/,?,12µM*,2.24µM*,?,2.51µM*
COc1ccccc1OCCNC(=O)c1ccc(C)o1,/,?,-17.8%,7.9%,?,-2.4%
Cc1cc(Nc2cccc(Cl)c2)c2ccccc2n1,/,?,0.5%,-6.9%,-8.2%,-6.0%
COc1ccccc1NC(=O)c1cc(-c2ccc(C)o2)nc2ccccc12,/,1.2%,7.57µM*,-1.3%,-0.9%,13.4%
Cc1ccc(N=Cc2c(O)c3ccccc3oc2=O)c(C)c1,/,?,0.213µM*,-2.6%,4.1%,1.3%
CC(C)(C)NS(=O)(=O)c1ccc(NC(=O)c2cc(-c3ccccc3)nc3ccccc23)cc1,5.2%,23.1µM*,-5.8%,-4.4%,-11.0%,-0.5%
CNC(=O)c1ccc(-c2cc3onc(-c4ccccc4)c3c(=O)n2C)cc1,/,?,/,/,15.9%,/
Cc1ccc(N(Cc2ccccc2)C(=O)c2cccc(F)c2)cc1,/,1.2%,13.5µM*,-0.8%,18.4%,-6.5%
CCOC(=O)C1CCN(C(=O)Nc2ccc3c(c2)nc(C)n3C)CC1,11.2µM*,?,-0.3%,?,?,?
C/C(=N\NC(=O)c1ccccc1[N+](=O)[O-])c1ccc(Br)s1,-0.5%,-3.4%,1.5%,-1.9%,2.9%,-3.4%
COc1cc(/C=C2\SC(c3ccccc3)=NC2=O)cc(Cl)c1O,-10.7%,13.8%,10.7µM*,-6.7%,0.1%,-17.3%
COc1cccc(N=Nc2c(=O)[nH]n3c(C)cc(C)nc23)c1,23.7%,-1.9%,-16.9%,-2.3%,0.2%,1.0%
CN(C(=O)c1cccc(NC(=O)C2CCCN(C(=O)OC(C)(C)C)C2)c1)C1CCCC1 (configuration not stated),/,?,/,/,-1.6%,/
O=[N+]([O-])c1ccccc1N/N=C/c1ccc2c(c1)OCO2,2.82µM*,?,0.477µM*,0.501µM*,2.91µM*,0.316µM*
